Test results from the supplement of paper PMC7695840.

Legend:
[1] = system: Staphylococcus aureus MW2 delta-mecA (mecA-); experiment: normalized GFP fluorescence (growth of mecA- strain) (fraction of control range); higher = more growth of mecA- strain; settings: compound concentration: 150 uM; cefoxitin: subinhibitory; fluorescent label: GFP
Procedure, shortened: (§1)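 Fluorescence from DsRed (540/590) and GFP (485/520) was recorded after 20 h of static growth at 37 °C and 90% humidity. The wells held a 1:1 mix of pre-induced S. aureus MW2 cells, gene-bearing with DsRed and gene-deleted with GFP, in LB with a daily-set subinhibitory antibiotic dose, dispensed at 5 µL/well onto 150 μM compound (1.5% DMSO) in 1536-well plates, single replicate. Each channel was scaled per plate between single-strain control medians, excluding plates with high untreated ratios and rows with DsRed/GFP >10.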

[2] = system: Staphylococcus aureus MW2 (mecA+); experiment: normalized DsRed fluorescence (growth of mecA+ strain) (fraction of control range); higher = more growth of mecA+ strain; settings: compound concentration: 150 uM; cefoxitin: subinhibitory; fluorescent label: DsRed
Procedure, shortened: as §1

Row | Structure (SMILES) | normalized GFP fluorescence [1] | normalized DsRed fluorescence [2]
1 | CC(O)CN1CCN(CC(=O)[O-])CCN(CC(=O)[O-])CCN(CC(=O)[O-])CC1.[Gd+3] (stereo not given) | 0.58 | 0.515
2 | CC(C)c1cccc(C(C)C)c1O | 0.257 | 0.882
3 | CC(=O)O[C@H]1C[C@@H]2CC[C@@H]3[C@H](CC[C@@]4(C)[C@H]3C[C@H]([N+]3(C)CCCCC3)[C@@H]4OC(C)=O)[C@@]2(C)C[C@@H]1[N+]1(C)CCCCC1 [Pancuronium (Pavulon)] | 0.324 | 0.578
4 | Nc1ccncc1 | 0.334 | 0.715
5 | CC(C)[N+](C)(CCC(C(N)=O)(c1ccccc1)c1ccccc1)C(C)C | 0.202 | 0.447
6 | CC(C)N(CCC(C(N)=O)(c1ccccc1)c1ccccn1)C(C)C (stereo not given) | 0.541 | 0.697
7 | O=C(O)CCCc1ccc(N(CCCl)CCCl)cc1 | 0.418 | 1.38
8 | COc1ccc(OC)c(C(O)C(C)N)c1 (stereo not given) | 0.864 | 0.526
9 | CC(=O)OC1CN2CCC1CC2 (stereo not given) | 0.565 | 0.665
10 | Oc1cccc2cccnc12 | 0.00976 | 0.0478
11 | CC[C@@H](c1cccc(O)c1)[C@@H](C)CN(C)C | 0.313 | 0.724
12 | C[N+]12CCC(CC1)C(OC(=O)C(O)(c1ccccc1)c1ccccc1)C2 (stereo not given) | 0.468 | 0.579
13 | N.N.[Cl][Pt][Cl] | 0.807 | 0.697
14 | O=C1CC[C@@]2(O)[C@H]3Cc4ccc(O)c5c4[C@@]2(CCN3CC2CC2)[C@H]1O5 | 0.283 | 0.86
15 | C[C@]12CC[C@@H]3c4ccc(OC(=O)N(CCCl)CCCl)cc4CC[C@H]3[C@@H]1CC[C@@H]2O | 0.117 | 0.515
16 | C#CCN(C)[C@H](C)Cc1ccccc1 | 0.853 | 0.547
17 | CNC(=O)Oc1ccc2c(c1)[C@]1(C)CCN(C)[C@@H]1N2C | 0.574 | 0.687
18 | NCC(CC(=O)O)c1ccc(Cl)cc1 (stereo not given) | 0.683 | 0.941
19 | N[C@@H](Cc1ccc(N(CCCl)CCCl)cc1)C(=O)O | 0.309 | 0.612
20 | CC(C)CC(N(C)C)C1(c2ccc(Cl)cc2)CCC1 (stereo not given) | 0.0915 | 
21 | C#C[C@]1(O)C=C[C@H]2[C@@H]3CCC4=CC(=O)CC[C@@H]4[C@H]3CC[C@@]21CC [Gestodene] | 0.342 | 0.279
22 | C[C@@H]1O[C@@H](O[C@@H]2C=C3CC[C@@H]4[C@H](CC[C@]5(C)[C@@H](c6ccc(=O)oc6)CC[C@]45O)[C@@]3(C)CC2)[C@H](O)[C@H](O)[C@H]1O | 0.198 | 0.926
23 | COC(=O)C(c1ccccc1)C1CCCCN1 (stereo not given) | 0.277 | 0.737
24 | CCCC(C)(COC(N)=O)COC(=O)NC(C)C (stereo not given) | 0.54 | 1.05
25 | CC(=O)O[C@H]1C[C@H](O[C@H]2[C@@H](O)C[C@H](O[C@H]3[C@@H](O)C[C@H](O[C@H]4CC[C@@]5(C)[C@H](CC[C@@H]6[C@@H]5C[C@@H](O)[C@]5(C)[C@@H](C7=CC(=O)OC7)CC[C@]65O)C4)O[C@@H]3C)O[C@@H]2C)O[C@H](C)[C@H]1O[C@@H]1O[C@H](CO)[C@@H](O)[C@H](O)[C@H]1O | 0.391 | 0.766
26 | CN1C(=O)C(O)N=C(c2ccccc2)c2cc(Cl)ccc21 (stereo not given) | 0.205 | 0.691
27 | CNC(C)(C)Cc1ccccc1 | 0.75 | 0.831
28 | C[N+]1(C)[C@@H]2CC[C@H]1C[C@@H](OC(=O)C(CO)c1ccccc1)C2 (stereo not given in full) | 0.479 | 0.574
